Experimental findings from PubChem BioAssay (NCI) are described below.

Assay [1] can be described thus: NCI Yeast Anticancer Drug Screen. Data for the rad50 strain (AID 155).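 Also: 0% = growth of vehicle-only cultures of the same strain.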 To be noted: S. cerevisiae rad50 strain growth inhibition; at 50.0 µM; stronger effect = higher value. Put shortly: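 DNA repair mutant yeast, compound exposure, growth read-out; inhibition is taken relative to vehicle.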
Assay [2] can be described thus: NCI Yeast Anticancer Drug Screen. Data for the mec2-1 strain (AID 157). The following applies: S. cerevisiae mec2-1 strain, at 50.0 µM, stronger effect = higher value. Summed up:
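Readout is yeast growth inhibition, normalised to vehicle-treated controls, in the mec2-1 strain exposed to compound.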

Assay [3] can be described thus: NCI Yeast Anticancer Drug Screen. Data for the sgs1 mgt1 strain (AID 161).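 Also: 0% = growth of cultures given vehicle only.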 The following applies: S. cerevisiae sgs1 mgt1 strain, at 50.0 µM, stronger effect = higher value. Put shortly: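 Compounds are added to genetically altered yeast, and growth is compared with cultures given vehicle alone to give percent inhibition.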
A short description of assay [4]: NCI Yeast Anticancer Drug Screen. Data for the cln2 rad14 strain (AID 165).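 Also: 0% = growth equal to vehicle treated cultures.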 The following applies: S. cerevisiae cln2 rad14 strain, at 50.0 µM, stronger effect = higher value. Summed up: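 Relative to vehicle controls, growth inhibition of compound-treated cln2 rad14 yeast was recorded.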
Assay [5] is described as follows: NCI Yeast Anticancer Drug Screen. Data for the bub3 strain (AID 167). The following applies: S. cerevisiae bub3 mutant strain, at 50.0 µM, stronger effect = higher value. Put shortly:
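In this screen, a yeast mutant lacking normal mitotic checkpoint function is challenged with compound. Relative growth versus vehicle gives the inhibition value.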

Assay [6] is described as follows: NCI Yeast Anticancer Drug Screen. Data for the mlh1 rad18 strain (AID 175). To be noted: S. cerevisiae mlh1 rad18 strain growth inhibition; at 50.0 µM; stronger effect = higher value. Put shortly:
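Test agents were incubated with a yeast strain of defined genotype (DNA damage repair defect). Inhibition of growth was derived by comparison with vehicle-exposed cultures.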

Each structure is given as a SMILES string. The panel holds about 79,000 compounds, 15% with a hit somewhere; the sample as a whole holds those more often. A number with no mark means an inactive call. The source made the active and inactive calls. Rule as the data show it: active = growth inhibition above about 70%; inactive = the rest.

With `COc1ccc2c(Cc3ccccc3O)cncc2c1O`, the growth inhibition in assay [1] was 0.9%; in assay [2], 2.25%; in assay [3], -4.75%; in assay [4], -3.5%; in assay [5], -5.9%; in assay [6], 14.8%.
For `c1ccc(-c2cc[n+]3c4c2ccc2c(-c5ccccc5)cc[n+](c24)CC3)cc1`, the growth inhibition in assay [1] was 78.5% (active); in assay [2] it was 51.5%; in assay [3] it was 89.6% (active); in assay [4], 73.8% (active); in assay [5] it was 25.8%; in assay [6] it was 87.2% (active).
For the compound `Cc1nc2nn[nH]n2c(=O)c1CCO`, the growth inhibition in assay [1] is 13.2%; in assay [2] it was 0.15%; in assay [3], 16.2%; in assay [4] it was 14.2%; in assay [5] it was -6.95%; in assay [6] it was -51.6%.
In the case of `CCN1c2ccccc2CC(CCN(C(C)C)C(C)C)(C(N)=O)c2ccccc21` (stereo not drawn), the growth inhibition in assay [1] is 40.9%; in assay [2] it was 4.9%; in assay [3], 24.8%; in assay [4], 21.3%; in assay [5], -3.1%; in assay [6] it was -0.9%.
Consider `CCNC1=C(C(=O)OCC)C(=O)CO1`, for which the growth inhibition in assay [1] is 34%; in assay [2], 15.9%; in assay [3], 24.2%; in assay [4], 9.95%; in assay [5], 0.3%; in assay [6] it was -0.1%.
On to `C#CCN(C)C(C)=O`, for which the growth inhibition is 25.3% in assay [1]; -3.3% in assay [2]; 5.1% in assay [3]; 10.8% in assay [4]; 6.45% in assay [5]; 13.6% in assay [6].
As to `COc1ccc2oc(=O)c(CC=C(C)C)c(O)c2c1C`, the growth inhibition was 23.8% in assay [1]; 13.9% in assay [2]; -1.65% in assay [3]; -10.9% in assay [4]; -25.2% in assay [5]; -51% in assay [6].
On to `COc1ccc(C(=Nc2ccc(C)cc2)c2ccccc2)cc1`, for which the growth inhibition in assay [1] is -2.1%; in assay [2] it was 7.2%; in assay [3] it was -6.05%; in assay [4], -43.6%; in assay [5] it was -9.1%; in assay [6], -15.6%.
For the compound `O=Cc1cccs1`, the growth inhibition in assay [1] is 23%; in assay [2], -2%; in assay [3], 7.85%; in assay [4], -14.6%; in assay [5], 8.3%; in assay [6], 33.9%.
With `CCOP(=O)(CCCCCCP(=O)(OCC)OCC)OCC`, the growth inhibition in assay [1] was 30.4%; in assay [2] it was 18.4%; in assay [3] it was -0.2%; in assay [4], -31.1%; in assay [5] it was 8.45%; in assay [6], 32.9%.
For the compound `Cc1cccc(NC(C(=O)O)c2ccccc2)c1` (stereo not drawn), the growth inhibition is -13.8% in assay [1]; 8.8% in assay [2]; -12.8% in assay [3]; -65.2% in assay [4]; 26.1% in assay [5]; 5.45% in assay [6].
On to `CN(C)CCCNC=O`, for which the growth inhibition in assay [1] is -30.2%; in assay [2], -10.9%; in assay [3], -26.2%; in assay [4], -11.2%; in assay [5] it was -0.45%; in assay [6], 23.6%.
With `SC1(S)CCCN(Cc2ccccc2)C1`, the growth inhibition in assay [1] was 8.55%; in assay [2], 19.2%; in assay [3] it was 42.8%; in assay [4] it was 35.6%; in assay [5], 44%; in assay [6], 37.8%.
On to `CSC(=N)N1N=C2c3ccccc3CC[C@@H]2[C@@H]1c1ccccc1`, for which the growth inhibition is -0.1% in assay [1]; -7.3% in assay [2]; -18.9% in assay [3]; 38% in assay [4]; -10.8% in assay [5]; -18.4% in assay [6].
`CC(=O)OC1OC(COC(c2ccccc2)(c2ccccc2)c2ccccc2)C(OCc2ccccc2)C(OCc2ccccc2)C1OC(C)=O` (stereo not drawn): the growth inhibition was -14.3% in assay [1]; -18.1% in assay [2]; -21.1% in assay [3]; 13.3% in assay [4]; 0.45% in assay [5]; 1.65% in assay [6].
For `COCn1c(C(=O)c2ccc(OC)cc2)cc2ccccc21`, the growth inhibition in assay [1] is 7.45%; in assay [2], 11.8%; in assay [3] it was -3.9%; in assay [4] it was -11.5%; in assay [5] it was 16.1%; in assay [6], 23.4%.
For the compound `O=[N+]([O-])C(/C=C(\Cl)[N+](=O)[O-])=C1Nc2ccccc2N1`, the growth inhibition in assay [1] was 29.9%; in assay [2] it was 45.1%; in assay [3], 57.2%; in assay [4] it was 19.4%; in assay [5], 21.1%; in assay [6] it was 50.5%.
In the case of `CC(CNC(N)=O)(CNC(N)=O)c1ccccc1`, the growth inhibition in assay [1] was -4.75%; in assay [2] it was -9.05%; in assay [3], -11.8%; in assay [4], -21.6%; in assay [5], -0.45%; in assay [6] it was -25.1%.
Take `CCOC(=O)c1ccc(NC(=S)NC(=O)c2cccs2)o1`: the growth inhibition is 43.4% in assay [1]; 49.8% in assay [2]; 39.4% in assay [3]; 36.1% in assay [4]; 31.2% in assay [5]; 63.4% in assay [6].
Consider `Cc1ccc(S(=O)(=O)NN=C2CCCCCC2)cc1`, for which the growth inhibition in assay [1] was 8.65%; in assay [2], 7.55%; in assay [3], 8.75%; in assay [4] it was -24.9%; in assay [5], -12.4%; in assay [6], 5.65%.
Take `COC(=O)C1C(C(=O)OC)C2(C)C(=O)C1(C)C(c1ccccc1)=C2c1ccccc1` (stereo not drawn): the growth inhibition was -0.7% in assay [1]; 2.55% in assay [2]; -5.4% in assay [3]; -12.3% in assay [4]; 1.15% in assay [5]; 5.15% in assay [6].
For the compound `O=C(O)CCC(C(=O)O)N(Cc1ccccc1)Cc1ccccc1` (stereo not drawn), the growth inhibition in assay [1] was 11.4%; in assay [2], -0.4%; in assay [3] it was -1.45%; in assay [4], 1%; in assay [5], 7.75%; in assay [6], 5.9%.
As for `C[NH-].C[NH-].C[NH-].C[NH-].O=C(O)c1cc(C(=O)O)c(C(=O)O)cc1C(=O)O.[Pt+2].[Pt+2]`, the growth inhibition in assay [1] is -6.25%; in assay [2] it was -2.6%; in assay [3], -2.05%; in assay [4], -36%; in assay [5], 0.55%; in assay [6], 13.3%.
With `CN1C(=O)c2c(ccc3c2OCO3)C2C(O)Cc3cc4c(cc3C21)OCO4` (stereo not drawn), the growth inhibition in assay [1] is 6.85%; in assay [2] it was 9.9%; in assay [3], 21.8%; in assay [4], 27.9%; in assay [5], 7.15%; in assay [6], -51%.
For `Nc1ncnc2c1cnn2Cc1ccccc1`, the growth inhibition in assay [1] was 4.9%; in assay [2], -7.3%; in assay [3] it was 4.65%; in assay [4] it was -3.75%; in assay [5], 21.2%; in assay [6], 2.35%.
Take `CN(C)/C=C(/N=C(C#N)C#N)C1OCCO1`: the growth inhibition in assay [1] is 4.1%; in assay [2], 8.55%; in assay [3], -2.55%; in assay [4], -27.1%; in assay [5] it was 3.8%; in assay [6] it was -1.7%.
For the compound `Cc1ccc(C2=CSC3=NCCN23)cc1Cl`, the growth inhibition in assay [1] was -29.9%; in assay [2], -43.8%; in assay [3], 5.3%; in assay [4] it was -6.3%; in assay [5], -17.9%; in assay [6], 23.4%.
As to `O=C(Nc1cccc(Cl)c1)C(=O)C(C(=O)c1ccc2ccccc2c1)C1OC(=O)c2ccccc21` (stereo not drawn), the growth inhibition in assay [1] was 39%; in assay [2], 18.4%; in assay [3], 26.1%; in assay [4], 37.2%; in assay [5], 22.9%; in assay [6], -9.1%.
`Cc1ccc(C2=C(c3ccccc3)C(O)(c3ccccc3)C(c3ccccc3)=C2c2ccc(C)cc2)cc1`: the growth inhibition in assay [1] is -1.6%; in assay [2] it was -20.1%; in assay [3], -31.5%; in assay [4], 15.8%; in assay [5] it was 14.1%; in assay [6], -12.7%.
On to `C=C1C(=O)[C@@]23CC1C(O)[C@@H](OC(C)=O)[C@@H]2C1(C)C(OC(C)=O)C[C@@H](OC(C)=O)C(C)(C)[C@@H]1C[C@H]3OC(C)=O` (stereo partly drawn), for which the growth inhibition in assay [1] is 16.1%; in assay [2], 11.9%; in assay [3], 14%; in assay [4], 22.4%; in assay [5], 2.05%; in assay [6] it was 0.15%.
For `CN(C)c1nnnn1-c1c(N)n(C)c(=O)n(C)c1=O`, the growth inhibition was -30.1% in assay [1]; -23.2% in assay [2]; 0% in assay [3]; 6.4% in assay [4]; -26.8% in assay [5]; -27.1% in assay [6].
On to `CCC(c1ccc(Cl)cc1)N(CC)c1ccccn1` (stereo not drawn), for which the growth inhibition in assay [1] is 7%; in assay [2], -0.4%; in assay [3], 16.6%; in assay [4] it was -52.4%; in assay [5], 3.5%; in assay [6], -30.2%.
In the case of `O=c1oc2ccccc2cc1F`, the growth inhibition in assay [1] is 16.4%; in assay [2] it was 7.2%; in assay [3], -9.75%; in assay [4], 5.3%; in assay [5], 16.9%; in assay [6], 21.4%.
In the case of `O=C(O)C1C2C=CC(O2)C1C(=O)Nc1ncccn1` (stereo not drawn), the growth inhibition is -0.65% in assay [1]; -33.9% in assay [2]; -14.4% in assay [3]; -23.3% in assay [4]; -35.4% in assay [5]; -3.6% in assay [6].
As to `CCC/C=N\NS(=O)(=O)c1ccc(NC(C)=O)cc1`, the growth inhibition in assay [1] was 4.65%; in assay [2], -28.4%; in assay [3] it was 11.6%; in assay [4], 12.6%; in assay [5], -43.7%; in assay [6], 27.2%.
For `N#CCC(=O)N/N=C(\C#N)c1ccccc1`, the growth inhibition in assay [1] was 8.65%; in assay [2], 1.95%; in assay [3], 0.55%; in assay [4] it was -51.9%; in assay [5], -18.1%; in assay [6], 0.75%.
`CCOC(=O)C(NC(N)=O)C(=O)OCC`: the growth inhibition in assay [1] was -1.05%; in assay [2], 15%; in assay [3], 0.95%; in assay [4], -34.7%; in assay [5] it was 21.9%; in assay [6] it was 4.7%.
On to `CCCCCC/C(C=O)=C\c1ccccc1`, for which the growth inhibition in assay [1] is 31.8%; in assay [2], 17.6%; in assay [3], 26.6%; in assay [4] it was 16.4%; in assay [5] it was -4.6%; in assay [6], 20.4%.
